Common to all, as to assay: NCI-60 one-dose screen, 48 h (100 = growth as untreated, 0 = no growth, -100 = all killed)
The subject of one test is HCT-15 colon. The settings on record: 10 µM unless noted.
The test system of the next test is HT29 colon. The settings on record: 10 µM unless noted.
Another test concerns SNB-75 CNS. To be noted: 10 µM unless noted.
For a further test, the system named is SNB-19 CNS. To be noted: 10 µM unless noted.
In a further test the test system is U251 CNS. The settings on record: 10 µM unless noted.
A further test concerns PC-3 prostate. The settings on record: 10 µM unless noted.
The subject of a further test is SK-MEL-5 melanoma. To be noted: 10 µM unless noted.
The subject of a further test is LOX IMVI melanoma. The settings on record: 10 µM.
The next test deals with SK-MEL-28 melanoma. To be noted: 10 µM unless noted.
The next test relates to SK-MEL-2 melanoma. The settings on record: 10 µM unless noted.
The subject of a further test is EKVX NSCLC. To be noted: 10 µM unless noted.
The next test concerns SN12C renal. To be noted: 10 µM unless noted.
The next test concerns UO-31 renal. To be noted: 10 µM unless noted.
For another test, the system named is TK-10 renal. The settings on record: 10 µM unless noted.
In a further test the test system is ACHN renal. To be noted: 10 µM unless noted.
In a further test the test system is CAKI-1 renal. To be noted: 10 µM unless noted.
Another test deals with A498 renal. The settings on record: 10 µM unless noted.
The next test has as its system CCRF-CEM leukemia. The settings on record: 10 µM unless noted.
The next test concerns MOLT-4 leukemia. To be noted: 10 µM unless noted.
The next test has as its system UACC-62 melanoma. The settings on record: 10 µM unless noted.

The structures appear in SMILES notation. This is part of a sample that, as a whole, favours compounds with a hit. Of some 83,000 tested, about 20% had one in any assay.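 In brief: 96-well plates, 48 h treatment, single concentration, percent growth endpoint.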 Unmarked numbers belong to inactive results. Activity calls are given as the source filed them. How the source made its calls: active means growth percent below 10; inactive means the rest.

Turning to `CC(C)C1CCC(C)C(O)C1` (stereo not drawn), the growth with HCT-15 colon was 107%; with HT29 colon it was 105%; in the test on SNB-75 CNS it was 91.1%; in the test with SNB-19 CNS it was 99.6%; in the test with U251 CNS, 89%; in the test on PC-3 prostate, 89%. Besides, the growth with SK-MEL-5 melanoma is 105%; with LOX IMVI melanoma, 99.6%; in the test with SK-MEL-28 melanoma it was 110%; in the test on SK-MEL-2 melanoma, 94.2%; in the test on EKVX NSCLC it was 102%; in the test on SN12C renal, 96.3%. Moreover, the growth in the test with UO-31 renal is 89.3%; in the test on TK-10 renal, 99.2%; with ACHN renal, 104%; in the test with CAKI-1 renal it was 98%; with A498 renal, 92%; in the test on CCRF-CEM leukemia, 96.1%. Moreover, the growth in the test with MOLT-4 leukemia was 113%.

For the molecule `NC(=S)N/N=C/c1ccc(OC(=O)COc2ccc(Cl)cc2)cn1`, the growth in the test with HCT-15 colon is 70.6%; in the test with HT29 colon it was 79.3%; in the test on SNB-75 CNS it was 44.9%; with SNB-19 CNS it was 72.9%; in the test on U251 CNS it was 32.6%; in the test with PC-3 prostate it was 64.3%. In addition, the growth with SK-MEL-5 melanoma is 30.7%; in the test on LOX IMVI melanoma it was 23.8%; with SK-MEL-28 melanoma, 76.5%; in the test on SK-MEL-2 melanoma, 62.8%; in the test on EKVX NSCLC, 93.6%; in the test with SN12C renal, 28.2%. The growth was 24.9% with UO-31 renal; 74.9% in the test with TK-10 renal; 12.5% with ACHN renal; 0.332% (active) in the test on CAKI-1 renal; 57.3% in the test with A498 renal; 18.6% in the test on CCRF-CEM leukemia. Also, the growth in the test on MOLT-4 leukemia was 16.5%.

Turning to `CC(=O)N(CCCCCCN(C(C)=O)C(C)=O)C(C)=O`, the growth was 107% [100 µM] with HCT-15 colon; 114% [100 µM] with HT29 colon; 87.9% [100 µM] in the test on SNB-75 CNS; 99.2% [100 µM] in the test on SNB-19 CNS; 107% [100 µM] in the test with U251 CNS; 104% [100 µM] with PC-3 prostate. Besides, the growth in the test with SK-MEL-5 melanoma is 104% [100 µM]; with UACC-62 melanoma it was 97% [100 µM]; with SK-MEL-28 melanoma, 105% [100 µM]; in the test on SK-MEL-2 melanoma, 117% [100 µM]; in the test on EKVX NSCLC, 106% [100 µM]; in the test on SN12C renal, 103% [100 µM]. The growth was 98.1% [100 µM] in the test on UO-31 renal; 116% [100 µM] in the test with TK-10 renal; 104% [100 µM] in the test with ACHN renal; 98.7% [100 µM] in the test on CAKI-1 renal; 108% [100 µM] with A498 renal; 103% [100 µM] with CCRF-CEM leukemia. For the same molecule, the growth in the test with MOLT-4 leukemia is 113% [100 µM].

For the molecule `COC(=O)C1(CC(C)=O)NC(=S)NC(=O)C1C#N` (stereo not drawn), the growth is 106% in the test on HCT-15 colon; 104% in the test with HT29 colon; 112% with SNB-75 CNS; 98.4% in the test on SNB-19 CNS; 109% in the test on U251 CNS; 119% with PC-3 prostate. In addition, the growth with SK-MEL-5 melanoma is 100%; in the test on UACC-62 melanoma, 103%; in the test with SK-MEL-2 melanoma, 119%; in the test on EKVX NSCLC, 96.4%; in the test with SN12C renal, 101%; in the test with UO-31 renal it was 92.2%. In addition, the growth with TK-10 renal is 103%; with ACHN renal, 109%; in the test on CAKI-1 renal it was 94.6%; in the test on CCRF-CEM leukemia, 101%; in the test on MOLT-4 leukemia, 108%.

In the case of `CCNc1ncnc2[nH]ncc12`, the growth in the test on HCT-15 colon was 102%; in the test on HT29 colon, 108%; in the test on SNB-75 CNS it was 88.9%; with SNB-19 CNS, 104%; in the test on U251 CNS, 101%; in the test on PC-3 prostate, 94.6%. Also, the growth was 101% with SK-MEL-5 melanoma; 98% in the test with LOX IMVI melanoma; 111% in the test on SK-MEL-28 melanoma; 101% with SK-MEL-2 melanoma; 88.6% with EKVX NSCLC; 96.9% with SN12C renal. Besides, the growth is 99.7% with UO-31 renal; 102% in the test on TK-10 renal; 98.2% in the test with ACHN renal; 93% with CAKI-1 renal; 96.9% in the test on A498 renal; 30.1% with CCRF-CEM leukemia. For the same molecule, the growth with MOLT-4 leukemia was 134%.

With `OCCc1ccc(Cl)cc1`, the growth in the test with HCT-15 colon is 102%; in the test with HT29 colon it was 99.9%; in the test with SNB-75 CNS it was 86.5%; in the test on SNB-19 CNS, 96.5%; in the test with U251 CNS it was 92.3%; in the test with PC-3 prostate, 95.5%. Moreover, the growth with SK-MEL-5 melanoma was 103%; with LOX IMVI melanoma it was 100%; with SK-MEL-28 melanoma, 108%; in the test on SK-MEL-2 melanoma it was 99.3%; in the test on EKVX NSCLC, 97.9%; in the test with SN12C renal, 94.9%. The growth with UO-31 renal was 90.5%; with TK-10 renal, 94.7%; in the test on ACHN renal, 105%; in the test with CAKI-1 renal it was 92.7%; in the test with A498 renal it was 106%; with CCRF-CEM leukemia it was 96.9%. In addition, in the test with MOLT-4 leukemia, the growth is 109%.

As to `O=[N+]([O-])c1ccc(-c2nc(N(CCO)CCO)c3ccccc3n2)o1`, the growth in the test with HCT-15 colon is -3.11% (active); in the test with HT29 colon, -27.7% (active); in the test on SNB-75 CNS, -91.7% (active); in the test with SNB-19 CNS, -0.996% (active); with U251 CNS it was 7.6% (active); in the test with PC-3 prostate, -0.975% (active). Further, the growth was -99% (active) in the test with SK-MEL-5 melanoma; -65.6% (active) with LOX IMVI melanoma; -64.8% (active) in the test with SK-MEL-28 melanoma; -62.7% (active) with SK-MEL-2 melanoma; -32.4% (active) in the test on EKVX NSCLC; 4.44% (active) in the test on SN12C renal. In addition, the growth in the test with UO-31 renal is -40.6% (active); in the test with TK-10 renal it was -14.1% (active); in the test on ACHN renal, -14.5% (active); in the test with CAKI-1 renal, -28.2% (active); in the test with A498 renal it was -77.1% (active); in the test on CCRF-CEM leukemia, 21.1%. Besides, in the test with MOLT-4 leukemia, the growth was 12.5%.

As for `c1ccc2c(NCCCN3CCN(CCCNc4c5ccccc5nc5ccccc45)CC3)c3ccccc3nc2c1`, the growth in the test with HCT-15 colon was 2.79% [100 µM] (active); in the test on HT29 colon, -37.3% [100 µM] (active); in the test on SNB-75 CNS, -91% [100 µM] (active); with SNB-19 CNS, -21.1% [100 µM] (active); in the test with U251 CNS, -19.4% [100 µM] (active); with PC-3 prostate, -33.1% [100 µM] (active). The growth is -70.3% [100 µM] (active) with SK-MEL-5 melanoma; -88.5% [100 µM] (active) in the test on UACC-62 melanoma; -72.3% [100 µM] (active) in the test on SK-MEL-28 melanoma; -76.8% [100 µM] (active) in the test with SK-MEL-2 melanoma; -48.6% [100 µM] (active) in the test on EKVX NSCLC; -35.9% [100 µM] (active) in the test on SN12C renal. Also, the growth with UO-31 renal was -27.6% [100 µM] (active); with TK-10 renal it was -9.59% [100 µM] (active); in the test on CAKI-1 renal, -15.5% [100 µM] (active); in the test on CCRF-CEM leukemia, -0.0236% [100 µM] (active); with MOLT-4 leukemia it was -5.28% [100 µM] (active).
